# PubChem BioAssay
# For part of these data: Results with a measured potency or affinity are listed apart. Activity calls are given as the source filed them.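 Rule for the calls, unless noted: active = primary screen hit whose calcium fluorescence ratio, in both repeats, exceeds the weak agonist control mean by 3 SD; inactive = the rest.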
# Experiments:
# [1] = tested on: TRPC4 beta (transient receptor potential cation channel C4), mouse; assay: TRPC4 cation channel opening, retest – cell-based, Fluo4 calcium, HEK293 TRPC4beta/mu-opioid, duplicates, 10 µM, confirmation (AID 2426;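 active = fluorescence ratio normalized to control raised more than 50% in primary screen plus both repeat runs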); conditions: Fluo4 calcium fluorescence, at 10 µM; active compounds read high
# [2] = tested on: transient receptor potential cation channel C4 beta (TRPC4), mouse; assay: TRPC4 cation channel opening, second retest – cell-based, second round, Fluo4, HEK293 TRPC4beta/mu-opioid, 1 µM, confirmation (AID 2461;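 active = primary screen active and over 50% activation in each of two duplicate runs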); conditions: Fluo4 calcium fluorescence, at 1 µM; active compounds read high
# [3] = tested on: TRPC4 (transient receptor potential cation channel C4 beta), mouse; assay: potentiation of DAMGO EC20 TRPC4 response – cell-based, second round, Fluo-4, HEK293 TRPC4beta/mu-opioid, 1 µM, confirmation (AID 2554;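 active = primary screen hit whose fluorescence ratio, in both repeats, exceeds the weak agonist control mean by 3 SD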); conditions: DAMGO EC20, Fluo-4 calcium flux, at 1 µM; active compounds read high
# [4] = tested on: TRPC4 beta (transient receptor potential cation channel C4), mouse; assay: potentiation of DAMGO EC20 TRPC4 response – cell-based, Fluo-4, HEK293 TRPC4beta/mu-opioid, confirmation (AID 2555); conditions: DAMGO EC20, Fluo-4 calcium flux, at 10 µM; active compounds read high
# [5] = molecular target: Short transient receptor potential channel 4 (Mus musculus) (UniProt Q9QUQ5); assay: blockers of DAMGO-evoked TRPC4 calcium flux – cell-based, Fluo4, HEK293 TRPC4beta/mu-opioid, confirmation (AID 2636;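 active = calcium signal cut by more than 3 SD below the full-agonist control yet still positive, in both repeats and the earlier primary screen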); conditions: at 10 µM; active compounds read high
# [6] = molecular target: Short transient receptor potential channel 4 (Mus musculus) (UniProt Q9QUQ5); assay: blockers of DAMGO-evoked TRPC4 calcium flux – cell-based, second round, Fluo4, HEK293 TRPC4beta/mu-opioid, 1 µM, confirmation (AID 2637;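 active = calcium signal ratio cut to more than 3 SD under the fully stimulated control mean yet still positive, in both repeats and the primary screen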); conditions: at 1 µM; active compounds read high
# [7] = molecular target: Short transient receptor potential channel 4 (Mus musculus) (UniProt Q9QUQ5); assay: calcium entry via TRPC4 opening agents – cell-based, HEK293 TRPC4/mu-opioid, Fluo-4 calcium, dose response (AID 434937;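 active = primary screen activator hit with a dose response curve and TRPC4 channel activation at any tested dose; inactive = no activation, no dose response, or not a primary hit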)
# [8] = molecular target: Short transient receptor potential channel 4 (Mus musculus) (UniProt Q9QUQ5); assay: potentiation of DAMGO-evoked TRPC4 calcium signal – cell-based, HEK293 TRPC4/mu-opioid, Fluo-4 calcium, EC20 DAMGO, dose response (AID 434941;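 active = earlier screen potentiator hit that boosts the TRPC4 ion channel at some dose, with a dose response; inactive = no potentiation, no dose response, or not a prior hit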;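 note: calcium entry triggered by an EC20 dose of DAMGO at the co-expressed mu-opioid receptor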)
# [9] = molecular target: Short transient receptor potential channel 4 (Mus musculus) (UniProt Q9QUQ5); assay: block of DAMGO-driven TRPC4 calcium entry – cell-based, HEK293 TRPC4/mu-opioid, Fluo-4 calcium, dose response (AID 434942;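 active = primary screen inhibitor hit that blocks the TRPC4 channel at some tested dose, yielding a dose curve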)
# [10] = molecular target: Short transient receptor potential channel 6 (Mus musculus) (UniProt Q61143); assay: TRPC6 blockade by TRPC4 inhibitor hits – cell-based, HEK293, membrane potential dye, duplicate, selectivity assay for TRPC4 inhibitor project, confirmation (AID 434948;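 active = active in primary screen and both duplicates, each dropping signal beyond three positive-control SD with fluorescence still positive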); conditions: HEK293 TRPC6, membrane potential dye fluorescence, at 10 µM, stimulated with maximal-effect acetylcholine; active compounds read high
# [11] = molecular target: Short transient receptor potential channel 6 (Mus musculus) (UniProt Q61143); assay: TRPC6 opening by TRPC4 activator hits – cell-based, HEK293, membrane potential dye, duplicate, selectivity assay for TRPC4 activator project, confirmation (AID 434950;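 active = membrane potential signal rise above negative control mean plus 3 SD in both duplicates, also active in the earlier TRPC4 screen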); conditions: HEK293 TRPC6, membrane potential fluorescence, at 10 µM; activation: active compounds read high; outcome: activation
# [12] = molecular target: Short transient receptor potential channel 6 (Mus musculus) (UniProt Q61143); assay: positive modulators of mouse TRPC6 channel – HEK293 cells, membrane potential dye, duplicate, selectivity assay for TRPC4 potentiator project, confirmation (AID 434952;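 active = compound raising the membrane signal above positive-control mean plus 3 SD in both repeats, and a primary screen hit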); conditions: HEK293 TRPC6, membrane potential dye fluorescence, at 10 µM, maximal acetylcholine added after compound; active compounds read high
# [13] = molecular target: Short transient receptor potential channel 4 (Mus musculus) (UniProt Q9QUQ5); assay: calcium flux activators in TRPC4/5HT1a cells, counter-screen for TRPC4 activator project, cell-based, second counter screen, HEK293 TRPC4/5HT1a, Fluo-4 (AID 434977;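 active = calcium signal rise above buffer-control mean plus 5 SD in both duplicates, and also a hit in the primary screen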); conditions: Fluo-4 calcium flux, at 10 µM; active compounds read high
# [14] = serotonin-gated TRPC4 signal block – cell-based, second counter screen, HEK293 TRPC4/5HT1a, Fluo-4, counter-screen for TRPC4 inhibitor project, confirmation (AID 434978;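 active = primary screen active whose calcium signal fell more than 3 SD beyond the full-serotonin control mean in both duplicate plates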;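 for outcome: serotonin given first at submaximal then at maximal dose after compound preincubation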); conditions: Fluo-4 calcium flux, at 10 µM, serotonin added to trigger calcium flux; active compounds read high
# [15] = tested on: TRPC4 (mouse), co-expressed with 5HT1a in HEK293; assay: enhancement of serotonin-evoked TRPC4 response – cell-based, second counter screen, HEK293 TRPC4/5HT1a, Fluo-4, counter-screen for TRPC4 potentiator project, confirmation (AID 434979;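 active = signal rise over 3 SD above mean of control wells given weak agonist, in both repeats and first screen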); conditions: Fluo-4 calcium flux, at 10 µM, serotonin added at its EC20 dose; active compounds read high
# [16] = nonspecific calcium rise without TRPC4 – cell-based, HEK293 mu-opioid receptor line, counter-screen for TRPC4 activator project, confirmation (AID 449723;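 active = hit in primary screen, with calcium signal over 5 SD above buffer well mean in both duplicates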;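 note: counter screen cells carry the mu-opioid receptor alone and lack TRPC4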); conditions: HEK293 mu-opioid cells, Fluo-4 calcium fluorescence, at 10 µM; active compounds read high
# [17] = nonspecific potentiation of DAMGO calcium response – cell-based, HEK293 mu-opioid receptor line, counter-screen for TRPC4 allosteric potentiator project, confirmation (AID 449724;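 active = calcium signal rise more than 3 SD above the low-dose agonist control mean, in both duplicate plates and the primary screen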); conditions: HEK293 mu-opioid receptor cells, Fluo-4 calcium flux, at 10 µM, compound added before EC20 DAMGO stimulus; active compounds read high
# Sequence of Short transient receptor potential channel 4 (Mus musculus) (Q9QUQ5 whole entry, looked up): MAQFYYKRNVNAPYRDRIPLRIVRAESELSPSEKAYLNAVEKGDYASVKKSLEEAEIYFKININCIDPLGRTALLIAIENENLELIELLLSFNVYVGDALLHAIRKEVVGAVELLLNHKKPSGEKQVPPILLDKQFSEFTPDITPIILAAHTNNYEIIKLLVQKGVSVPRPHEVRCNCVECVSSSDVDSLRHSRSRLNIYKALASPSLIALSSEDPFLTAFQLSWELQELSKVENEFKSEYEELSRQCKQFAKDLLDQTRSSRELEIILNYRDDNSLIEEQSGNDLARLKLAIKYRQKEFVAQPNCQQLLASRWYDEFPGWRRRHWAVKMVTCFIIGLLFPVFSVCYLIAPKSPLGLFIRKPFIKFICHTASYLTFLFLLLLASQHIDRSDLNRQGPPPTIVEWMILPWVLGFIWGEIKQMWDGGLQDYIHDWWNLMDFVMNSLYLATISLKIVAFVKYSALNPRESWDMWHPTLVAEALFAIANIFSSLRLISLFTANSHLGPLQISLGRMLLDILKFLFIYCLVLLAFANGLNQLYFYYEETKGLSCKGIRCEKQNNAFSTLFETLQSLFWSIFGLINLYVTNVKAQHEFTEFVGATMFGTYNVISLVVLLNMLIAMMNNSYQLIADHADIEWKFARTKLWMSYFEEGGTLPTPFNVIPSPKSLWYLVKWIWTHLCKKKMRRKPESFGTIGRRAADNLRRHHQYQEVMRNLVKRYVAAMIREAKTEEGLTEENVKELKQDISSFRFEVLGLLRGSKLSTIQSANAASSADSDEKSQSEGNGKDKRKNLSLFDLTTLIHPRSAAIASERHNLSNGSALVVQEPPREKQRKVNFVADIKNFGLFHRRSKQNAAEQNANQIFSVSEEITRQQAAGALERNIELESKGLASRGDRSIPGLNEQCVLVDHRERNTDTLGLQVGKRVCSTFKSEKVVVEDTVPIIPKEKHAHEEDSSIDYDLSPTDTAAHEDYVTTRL
# Sequence of Short transient receptor potential channel 6 (Mus musculus) (Q61143 whole entry, looked up): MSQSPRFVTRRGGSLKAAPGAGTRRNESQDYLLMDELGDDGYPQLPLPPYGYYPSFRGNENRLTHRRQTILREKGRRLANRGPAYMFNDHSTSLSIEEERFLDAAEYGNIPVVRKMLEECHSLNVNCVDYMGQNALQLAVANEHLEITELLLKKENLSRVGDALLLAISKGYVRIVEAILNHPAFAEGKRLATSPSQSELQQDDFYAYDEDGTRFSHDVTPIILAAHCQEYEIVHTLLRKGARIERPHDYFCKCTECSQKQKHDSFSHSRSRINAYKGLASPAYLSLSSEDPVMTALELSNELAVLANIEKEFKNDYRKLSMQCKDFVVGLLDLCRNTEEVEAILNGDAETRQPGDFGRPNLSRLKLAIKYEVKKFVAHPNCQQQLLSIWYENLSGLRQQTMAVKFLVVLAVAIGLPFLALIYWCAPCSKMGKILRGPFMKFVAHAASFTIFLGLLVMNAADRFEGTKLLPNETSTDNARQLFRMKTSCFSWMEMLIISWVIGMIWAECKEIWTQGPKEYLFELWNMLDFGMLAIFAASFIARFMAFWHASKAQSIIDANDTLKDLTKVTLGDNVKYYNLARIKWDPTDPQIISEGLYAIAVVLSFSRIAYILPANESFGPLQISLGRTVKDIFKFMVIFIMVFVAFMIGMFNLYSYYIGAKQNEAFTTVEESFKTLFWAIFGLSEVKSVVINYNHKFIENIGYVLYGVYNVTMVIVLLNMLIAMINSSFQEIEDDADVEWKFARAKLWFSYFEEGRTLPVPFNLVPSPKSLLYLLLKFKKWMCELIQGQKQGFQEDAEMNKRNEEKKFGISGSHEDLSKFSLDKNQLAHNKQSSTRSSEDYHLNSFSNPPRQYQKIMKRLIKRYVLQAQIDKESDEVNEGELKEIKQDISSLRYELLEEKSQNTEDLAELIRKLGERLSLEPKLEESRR
compound,measurement,setting,value
Cc1oc(-c2cccc(F)c2)nc1CN(Cc1ccccc1)C[C@@H]1CCC(=O)N1,outcome,[1],inactive
same,outcome,[2],inactive
same,outcome,[3],inactive
same,outcome,[4],inactive
same,outcome,[5],inactive
same,outcome,[6],inactive
same,outcome,[7],inactive
same,outcome,[8],inactive
same,outcome,[9],inactive
same,outcome,[10],inactive
same,outcome,[11],inactive
same,outcome,[12],inactive
same,outcome,[13],inactive
same,outcome,[14],inactive
same,outcome,[15],inactive
same,outcome,[16],inactive
same,outcome,[17],inactive
O=C(NCCc1ccccc1)c1cnc2ccccc2n1,outcome,[1],inactive
same,outcome,[2],inactive
same,outcome,[3],inactive
same,potentiation,[4],19% (active)
same,outcome,[5],inactive
same,outcome,[6],inactive
same,outcome,[7],inactive
same,outcome,[8],inactive
same,outcome,[9],inactive
same,outcome,[10],inactive
same,outcome,[11],inactive
same,outcome,[12],inactive
same,outcome,[13],inactive
same,outcome,[14],inactive
same,potentiation,[15],27.4% (active)
same,outcome,[16],inactive
same,outcome,[17],inactive
Cc1nn2c(N3CCN(C)CC3)c3c(nc2c1-c1ccccc1)CCCC3,outcome,[1],inactive
same,outcome,[2],inactive
same,outcome,[3],inactive
same,outcome,[4],inactive
same,outcome,[5],inactive
same,outcome,[6],inactive
same,outcome,[7],inactive
same,outcome,[8],inactive
same,outcome,[9],inactive
same,outcome,[10],inactive
same,outcome,[11],inactive
same,outcome,[12],inactive
same,outcome,[13],inactive
same,outcome,[14],inactive
same,outcome,[15],inactive
same,outcome,[16],inactive
same,outcome,[17],inactive
COC(=O)c1ccc(COc2ccc(/C=N/Nc3nc(C)cc(=O)[nH]3)cc2)cc1,outcome,[1],inactive
same,outcome,[2],inactive
same,outcome,[3],inactive
same,outcome,[4],inactive
same,outcome,[5],inactive
same,outcome,[6],inactive
same,outcome,[7],inactive
same,outcome,[8],inactive
same,outcome,[9],inactive
same,outcome,[10],inactive
same,outcome,[11],inactive
same,outcome,[12],inactive
same,outcome,[13],inactive
same,outcome,[14],inactive
same,outcome,[15],inactive
same,outcome,[16],inactive
same,outcome,[17],inactive
CCSc1nnc([C@H](Cc2c[nH]c3ccccc23)NC(=O)OC(C)(C)C)o1,outcome,[1],inactive
same,outcome,[2],inactive
same,outcome,[3],inactive
same,outcome,[4],inactive
same,outcome,[5],inactive
same,outcome,[6],inactive
same,outcome,[7],inactive
same,outcome,[8],inactive
same,outcome,[9],inactive
same,outcome,[10],inactive
same,outcome,[11],inactive
same,outcome,[12],inactive
same,outcome,[13],inactive
same,outcome,[14],inactive
same,potentiation,[15],13.1% (active)
same,outcome,[16],inactive
same,outcome,[17],inactive
CC1=NN(C(=O)COc2ccc(C)c(C)c2)C(O)(c2ccc(Cl)cc2)C1 (stereo not given),outcome,[1],inactive
same,outcome,[2],inactive
same,outcome,[3],inactive
same,outcome,[4],inactive
same,outcome,[5],inactive
same,outcome,[6],inactive
same,outcome,[7],inactive
same,outcome,[8],inactive
same,outcome,[9],inactive
same,outcome,[10],inactive
same,outcome,[11],inactive
same,outcome,[12],inactive
same,outcome,[13],inactive
same,outcome,[14],inactive
same,outcome,[15],inactive
same,outcome,[16],inactive
same,outcome,[17],inactive
CCCCc1nc(N2CCOCC2)c(C#N)c2c1CCCC2,outcome,[1],inactive
same,outcome,[2],inactive
same,outcome,[3],inactive
same,outcome,[4],inactive
same,outcome,[5],inactive
same,outcome,[6],inactive
same,outcome,[7],inactive
same,outcome,[8],inactive
same,outcome,[9],inactive
same,outcome,[10],inactive
same,outcome,[11],inactive
same,outcome,[12],inactive
same,outcome,[13],inactive
same,inhibition,[14],36.5% (active)
same,outcome,[15],inactive
same,outcome,[16],inactive
same,outcome,[17],inactive
COc1ccc(C2CC(=O)c3cnc(N4CCN(Cc5ccccc5)CC4)nc3C2)cc1 (stereo not given),outcome,[1],inactive
same,outcome,[2],inactive
same,outcome,[3],inactive
same,outcome,[4],inactive
same,outcome,[5],inactive
same,outcome,[6],inactive
same,outcome,[7],inactive
same,outcome,[8],inactive
same,outcome,[9],inactive
same,outcome,[10],inactive
same,outcome,[11],inactive
same,outcome,[12],inactive
same,outcome,[13],inactive
same,outcome,[14],inactive
same,potentiation,[15],14.7% (active)
same,outcome,[16],inactive
same,outcome,[17],inactive
NS(=O)(=O)c1ccc(Oc2ccc(S(N)(=O)=O)cc2)cc1,outcome,[1],inactive
same,outcome,[2],inactive
same,outcome,[3],inactive
same,outcome,[4],inactive
same,outcome,[5],inactive
same,outcome,[6],inactive
same,outcome,[7],inactive
same,outcome,[8],inactive
same,outcome,[9],inactive
same,outcome,[10],inactive
same,outcome,[11],inactive
same,outcome,[12],inactive
same,outcome,[13],inactive
same,outcome,[14],inactive
same,outcome,[15],inactive
same,outcome,[16],inactive
same,outcome,[17],inactive
Cc1cc(NC(=O)CSCC(=O)Nc2ccc(Cl)c(C(F)(F)F)c2)no1,outcome,[1],inactive
same,outcome,[2],inactive
same,outcome,[3],inactive
same,outcome,[4],inactive
same,inhibition,[5],71% (active)
same,outcome,[6],inactive
same,outcome,[7],inactive
same,outcome,[8],inactive
same,outcome,[9],inactive
same,outcome,[10],inactive
same,outcome,[11],inactive
same,outcome,[12],inactive
same,outcome,[13],inactive
same,inhibition,[14],35.2% (active)
same,outcome,[15],inactive
same,outcome,[16],inactive
same,outcome,[17],inactive
NC(=O)c1ccc(N2CCN(c3ncc(C(F)(F)F)cc3Cl)CC2)cc1,outcome,[1],inactive
same,outcome,[2],inactive
same,outcome,[3],inactive
same,outcome,[4],inactive
same,outcome,[5],inactive
same,outcome,[6],inactive
same,outcome,[7],inactive
same,outcome,[8],inactive
same,outcome,[9],inactive
same,outcome,[10],inactive
same,outcome,[11],inactive
same,outcome,[12],inactive
same,outcome,[13],inactive
same,outcome,[14],inactive
same,potentiation,[15],11.9% (active)
same,outcome,[16],inactive
same,outcome,[17],inactive
COC(=O)[C@@]12CCCCN1[C@H](c1ccc(-c3ccc(C(C)=O)cc3)cc1)[C@@H]1C(=O)N(C)C(=O)[C@@H]12,outcome,[1],inactive
same,outcome,[2],inactive
same,outcome,[3],inactive
same,outcome,[4],inactive
same,outcome,[5],inactive
same,outcome,[6],inactive
same,outcome,[7],inactive
same,outcome,[8],inactive
same,outcome,[9],inactive
same,outcome,[10],inactive
same,outcome,[11],inactive
same,outcome,[12],inactive
same,outcome,[13],inactive
same,outcome,[14],inactive
same,outcome,[15],inactive
same,outcome,[16],inactive
same,outcome,[17],inactive
COc1ccc(N=C2SCC(=O)N2Cc2ccccc2)cc1,outcome,[1],inactive
same,outcome,[2],inactive
same,outcome,[3],inactive
same,outcome,[4],inactive
same,outcome,[5],inactive
same,outcome,[6],inactive
same,outcome,[7],inactive
same,outcome,[8],inactive
same,outcome,[9],inactive
same,outcome,[10],inactive
same,outcome,[11],inactive
same,outcome,[12],inactive
same,outcome,[13],inactive
same,outcome,[14],inactive
same,outcome,[15],inactive
same,outcome,[16],inactive
same,outcome,[17],inactive
CCOCCCn1c(=S)[nH]c2cc(C(=O)NCCCN(CC)CC)ccc2c1=O,outcome,[1],inactive
same,outcome,[2],inactive
same,potentiation,[3],18% (active)
same,potentiation,[4],10% (active)
same,outcome,[5],inactive
same,outcome,[6],inactive
same,outcome,[7],inactive
same,outcome,[8],inactive
same,outcome,[9],inactive
same,outcome,[10],inactive
same,outcome,[11],inactive
same,outcome,[12],inactive
same,outcome,[13],inactive
same,outcome,[14],inactive
same,potentiation,[15],16.1% (active)
same,outcome,[16],inactive
same,outcome,[17],inactive
CCOC(=O)CC(NC(=O)c1cc2cc(Br)ccc2oc1=O)c1cccc([N+](=O)[O-])c1 (stereo not given),outcome,[1],inactive
same,outcome,[2],inactive
same,outcome,[3],inactive
same,outcome,[4],inactive
same,outcome,[5],inactive
same,outcome,[6],inactive
same,outcome,[7],inactive
same,outcome,[8],inactive
same,outcome,[9],inactive
same,outcome,[10],inactive
same,outcome,[11],inactive
same,outcome,[12],inactive
same,outcome,[13],inactive
same,outcome,[14],inactive
same,potentiation,[15],15.9% (active)
same,outcome,[16],inactive
same,outcome,[17],inactive
